Where “and” joins values, the source holds several entries; their conditions need not be identical. Equal entries are not always repeated. Inconclusive results are not listed. A structure can be active in one record and inactive in another. Calls of active or inactive are those of the source. Unless noted, calls come from the whole dose curve; as a rule, active = well fitted curve in either direction with a large enough effect (not every such curve was filed as active); inconclusive = small, poorly fitted or top-dose-only effect, or another doubt; inactive = flat fitted curve, though single readings scatter.
Assays:
[1] = AP1 Signaling Pathway (AID 357); conditions: ME-180 AP-1-bla reporter, EGF-induced, beta-lactamase ratio, 5 h; at 38 µM (top of the series) unless noted;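 note: ME-180 reporter cells stimulated with EGF at its EC50 level; % is set by controls: 0 for no effect and ±100 for the full control effect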
Outline: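 In this screen, ME-180 cells in Opti-MEM with 0.5% dialyzed FBS received EC50 EGF and compound titrations for 5 h. AP-1 reporter beta-lactamase was detected via CCF4 ratio, giving AC50 for positive and negative modulators.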

[2] = biological target: Cytochrome P450 1A2 (Homo sapiens) (UniProt P05177); test: p450-cyp1a2 (AID 410; calls by dose curve; note: potency is the fitted concentration of half-maximal effect;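 for activity change, negative = inhibition: -100% = full effect of reference inhibitor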)
Chain of Cytochrome P450 1A2 (Homo sapiens) (P05177 whole entry, looked up): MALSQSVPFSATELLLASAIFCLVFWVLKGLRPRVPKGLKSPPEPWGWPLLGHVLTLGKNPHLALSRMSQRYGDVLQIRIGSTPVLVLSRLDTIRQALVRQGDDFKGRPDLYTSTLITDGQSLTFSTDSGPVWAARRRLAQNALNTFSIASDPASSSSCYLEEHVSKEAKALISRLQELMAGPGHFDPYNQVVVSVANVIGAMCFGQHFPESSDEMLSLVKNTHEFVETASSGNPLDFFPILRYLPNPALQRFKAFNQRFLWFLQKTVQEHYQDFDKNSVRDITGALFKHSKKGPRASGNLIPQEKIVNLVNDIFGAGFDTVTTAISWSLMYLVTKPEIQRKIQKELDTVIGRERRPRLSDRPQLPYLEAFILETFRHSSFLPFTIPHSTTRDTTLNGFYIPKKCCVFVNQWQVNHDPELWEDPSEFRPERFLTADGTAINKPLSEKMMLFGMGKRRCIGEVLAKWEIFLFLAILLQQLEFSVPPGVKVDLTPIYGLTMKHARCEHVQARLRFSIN
Outline: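 Inhibition was calculated relative to 57 uM furafylline (full inhibition). The reaction used human CYP1A2 at 20nM with Luciferin-ME at its Km, 100uM, driven by an NADPH-regenerating system for 60 min at room temperature.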

[3] = NFAT Signaling Pathway (AID 444); conditions: Jurkat NFAT-bla M1, carbachol, beta-lactamase ratio, 5 h; at 38 µM (top of the series) unless noted;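 note: carbachol stimulus at about its EC50 of 1 µM final; % is set by controls: 0 for no effect and ±100 for the full control effect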
Outline: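 Jurkat cells carrying an NFAT-driven β-lactamase reporter and co-transfected muscarinic M1 receptor were treated with compound plus carbachol (1 uM final, an EC50 level) for 5 h at 37 °C. CCF4 loading followed for 1 h at RT; 460/530 nm ratio gave %activity.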

[4] = Stat Signaling Pathway (AID 446); conditions: ME-180 SIE beta-lactamase reporter, IL-6 stimulated, 5 h; at 38 µM (top of the series) unless noted;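 note: ME-180 cervical cancer cells given 40 pM IL-6 alongside compound; SIE-controlled beta-lactamase reporter measured as 460/530 nm FRET emission ratio; % is set by controls: 0 for no effect and ±100 for the full control effect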
Outline: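 ME-180 cells carrying a SIE-driven beta-lactamase reporter are stimulated with 40 pM IL-6 for 5 h at 37C in the presence of compound. The 460/530 nm FRET substrate ratio is read after 2.5 h at RT. Data are normalised to 300 pM IL-6 and to 125 nM JAK inhibitor controls.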

[5] = biological target: Glucocorticoid receptor (Homo sapiens) (UniProt P04150); test: GR-GFP Redistribution (AID 450;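 active = compounds whose dose series gives a full or clear partial fitted curve of increased nuclear translocation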; note: potency is the fitted concentration of half-maximal effect); conditions: U2OS GR-GFP nuclear translocation, laser cytometry, 2 h
Chain of Glucocorticoid receptor (Homo sapiens) (P04150 whole entry, looked up, the tested form may be a part): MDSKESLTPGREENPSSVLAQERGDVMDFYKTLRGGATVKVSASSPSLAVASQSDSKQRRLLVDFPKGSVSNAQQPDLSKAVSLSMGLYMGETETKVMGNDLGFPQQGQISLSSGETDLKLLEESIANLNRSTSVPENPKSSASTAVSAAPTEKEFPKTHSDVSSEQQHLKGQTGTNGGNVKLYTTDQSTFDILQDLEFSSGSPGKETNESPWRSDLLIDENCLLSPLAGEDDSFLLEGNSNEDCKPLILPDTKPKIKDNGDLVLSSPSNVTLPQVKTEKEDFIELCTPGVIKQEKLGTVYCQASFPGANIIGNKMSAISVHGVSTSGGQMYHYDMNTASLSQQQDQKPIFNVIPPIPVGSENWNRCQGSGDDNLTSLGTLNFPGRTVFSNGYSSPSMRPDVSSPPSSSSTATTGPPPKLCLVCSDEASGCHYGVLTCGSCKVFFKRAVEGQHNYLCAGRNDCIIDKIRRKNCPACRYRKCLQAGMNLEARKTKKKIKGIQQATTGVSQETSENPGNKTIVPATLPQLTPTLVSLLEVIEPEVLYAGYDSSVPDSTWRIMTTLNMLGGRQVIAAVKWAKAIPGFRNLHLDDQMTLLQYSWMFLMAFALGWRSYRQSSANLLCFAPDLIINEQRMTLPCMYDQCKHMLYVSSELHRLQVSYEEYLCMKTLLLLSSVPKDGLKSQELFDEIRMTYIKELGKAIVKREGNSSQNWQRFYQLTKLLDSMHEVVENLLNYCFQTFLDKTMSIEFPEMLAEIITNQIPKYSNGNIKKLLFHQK

[6] = biological target: Glucocorticoid receptor (Homo sapiens) (UniProt P04150); test: GR-EFC Redistribution (AID 451; calls by dose curve; note: potency is the fitted concentration of half-maximal effect); conditions: CHO-K1 GR-EFC translocation, beta-gal luminescence, 2 h
Outline: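 CHO-K1 cells stably expressing nuclear-localized β-gal enzyme acceptor and GR fused C-terminally to the enzyme donor fragment; ligand-driven nuclear translocation restores β-gal by complementation. Compounds titrated up to 46 uM final, 2 h at 37 °C; luminescence read.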

[7] = biological target: Mitogen-activated protein kinase 10 (Mus musculus) (UniProt Q61831); test: JNK3 AlphaScreen Assay (AID 530);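 note: kinase came from lysate of stimulated human HepG2 cells; signal reports phosphorylation of biotinylated GST-cJun 1-79 at Ser73 with 10 µM ATP; % is set by controls: 0 for no effect and ±100 for the full control effect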
Outline: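 JNK3 came from HepG2 lysates pre-activated with IL-1beta and TNF-alpha and phosphorylated biotinylated GST-cJun (1-79) at 10 uM ATP, pH 7.6, room temperature. Compounds were titrated. AlphaScreen signal used anti-phospho-cJun (Ser73) antibody.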

N=C(N)c1ccc(N)cc1
inactive: activity change, negative = inhibition [1] 6.35% | Potency [2] | activity change, negative = inhibition [3] 5.12% | activity, negative = inhibition [4] -11.4% | Potency [5] > 46 µM | Potency [6] > 46 µM | outcome [7]

Nc1ncnc2c1ncn2C1CCCC1
inactive: activity change, negative = inhibition [1] -12.9% | activity change, negative = inhibition [3] 11.8% | activity, negative = inhibition [4] 8.7% | Potency [5] > 46 µM | Potency [6] > 46 µM | outcome [7]
active: Potency [2] 20 µM

c1ccc2nc(C3=NCCN3)ccc2c1
active: Potency [2] 5.01 µM and 794 nM
inactive: activity change, negative = inhibition [1] -2.57% | activity change, negative = inhibition [3] -13% | activity, negative = inhibition [4] 0.247% | Potency [5] > 46 µM | Potency [6] > 46 µM | outcome [7]

O=[N+]([O-])c1cccc2c(Br)[nH]nc12
inactive: activity change, negative = inhibition [1] 1.06% | activity change, negative = inhibition [3] -9.63% | Potency [5] > 46 µM | Potency [6] > 46 µM
active: Potency [2] 794 nM and 126 nM

CC(C)(CO)Cc1cc(C(C)(C)C)c(O)c(C(C)(C)C)c1
active: Potency [2] 31.6 µM and 25.1 µM
inactive: activity change, negative = inhibition [1] 4.82% | activity change, negative = inhibition [3] -10.6% | activity, negative = inhibition [4] -24.1% | Potency [5] > 46 µM | Potency [6] > 46 µM | outcome [7]

O=C(O)C1=CC(=C(c2ccc(O)c(C(=O)O)c2)c2ccc(O)c(C(=O)O)c2)C=CC1=O
inactive: activity change, negative = inhibition [1] -18.9% | activity change, negative = inhibition [3] 1.98% | Potency [5] > 46 µM | Potency [6] > 46 µM
active: Potency [2] 10 µM

NS(=O)(=O)c1cccc2c1c([N+](=O)[O-])cc1nc(O)c(O)nc12
25.1 µM (active) and inactive: Potency [2]
inactive: activity change, negative = inhibition [1] 7.91% | activity change, negative = inhibition [3] 5.62% | activity, negative = inhibition [4] -3.69% | Potency [5] > 46 µM | Potency [6] > 46 µM | outcome [7]

COCc1nc2c([nH]1)c(=O)n(C)c(=O)n2CC(C)C
inactive: activity change, negative = inhibition [1] 1.03% | activity change, negative = inhibition [3] 9.41% | activity, negative = inhibition [4] -22% | Potency [5] > 46 µM | Potency [6] > 46 µM | outcome [7]
active: Potency [2] 12.6 µM

O=c1[nH]ccc2c(O)cccc12
active: Potency [2] 15.8 µM
inactive: activity change, negative = inhibition [1] -7.94% | activity change, negative = inhibition [3] -6.89% | activity, negative = inhibition [4] -2.82% | Potency [5] > 46 µM | Potency [6] > 46 µM | outcome [7]

Nc1nc2[nH]c(=O)cnc2c(=O)[nH]1
inactive: activity change, negative = inhibition [1] 6.93% | Potency [2] | activity change, negative = inhibition [3] -5.45% | activity, negative = inhibition [4] 29.5% | Potency [5] > 46 µM | Potency [6] > 46 µM | outcome [7]

Source: PubChem BioAssay (NCATS)
